Measurements from PMC7862700, “An all-to-all approach to the identification of sequence-specific readers for epigenetic DNA modifications on cytosine”.

How the values were obtained:
Experiment in all cases: DAPPL (digital affinity profiling via proximity ligation, sequencing); 10 mM Tris-HCl pH 7.5, 50 mM NaCl, 1 mM DTT, 4% glycerol, room temperature, 30 min; GST-TFs on glutathione beads, 16-mer random dsDNA library, 0.1% formaldehyde crosslink after washing; high values mean tight binding
Details in all cases: protein: recombinant; tags: N-terminal GST; dsDNA, one strand shown
[1] = molecular target: T1, FLI1 (Homo sapiens, UniProt Q01543 1-452)
T1 sequence: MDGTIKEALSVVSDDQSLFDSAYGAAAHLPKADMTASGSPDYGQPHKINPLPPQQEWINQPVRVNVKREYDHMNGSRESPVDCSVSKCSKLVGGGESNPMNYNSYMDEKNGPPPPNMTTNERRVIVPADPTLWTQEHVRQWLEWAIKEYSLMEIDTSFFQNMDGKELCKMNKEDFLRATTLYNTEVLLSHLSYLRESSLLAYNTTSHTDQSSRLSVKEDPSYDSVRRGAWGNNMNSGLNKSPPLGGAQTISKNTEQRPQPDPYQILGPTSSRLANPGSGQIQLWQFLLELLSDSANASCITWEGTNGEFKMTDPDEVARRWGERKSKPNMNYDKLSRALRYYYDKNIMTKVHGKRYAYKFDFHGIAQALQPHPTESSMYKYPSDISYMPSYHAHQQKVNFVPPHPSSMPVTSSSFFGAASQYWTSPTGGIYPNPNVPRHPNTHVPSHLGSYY
Method in brief: (§1)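 Binding signal is given per hexamer as its read frequency for a factor divided by its frequency in the tag-only sample. GST-fused human transcription factors were expressed in yeast, captured on glutathione beads, barcoded with DNA and pooled with that sample, then incubated with 200 nmole of a 16-mer random double-stranded DNA library in Tris/NaCl/DTT/glycerol buffer for 30 min at room temperature. The pools were then washed, crosslinked, proximity-ligated, amplified by PCR and sequenced on an Illumina NextSeq500.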

[2] = molecular target: T2, ELK1 (Homo sapiens, UniProt P19419 1-428)
T2 sequence: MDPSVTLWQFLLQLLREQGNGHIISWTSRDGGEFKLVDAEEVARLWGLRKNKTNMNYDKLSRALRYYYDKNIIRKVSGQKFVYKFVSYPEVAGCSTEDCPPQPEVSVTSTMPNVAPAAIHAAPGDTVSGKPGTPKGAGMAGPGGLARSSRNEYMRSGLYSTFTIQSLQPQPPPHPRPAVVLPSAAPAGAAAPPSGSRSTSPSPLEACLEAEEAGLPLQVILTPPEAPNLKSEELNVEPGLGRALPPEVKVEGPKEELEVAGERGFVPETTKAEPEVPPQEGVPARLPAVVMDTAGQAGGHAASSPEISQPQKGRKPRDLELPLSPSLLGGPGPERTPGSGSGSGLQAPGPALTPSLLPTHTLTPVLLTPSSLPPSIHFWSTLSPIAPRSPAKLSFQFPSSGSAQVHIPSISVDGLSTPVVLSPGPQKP
Method in brief: as §1

[3] = molecular target: T3, GABPA (Homo sapiens, UniProt Q06546 1-454)
T3 sequence: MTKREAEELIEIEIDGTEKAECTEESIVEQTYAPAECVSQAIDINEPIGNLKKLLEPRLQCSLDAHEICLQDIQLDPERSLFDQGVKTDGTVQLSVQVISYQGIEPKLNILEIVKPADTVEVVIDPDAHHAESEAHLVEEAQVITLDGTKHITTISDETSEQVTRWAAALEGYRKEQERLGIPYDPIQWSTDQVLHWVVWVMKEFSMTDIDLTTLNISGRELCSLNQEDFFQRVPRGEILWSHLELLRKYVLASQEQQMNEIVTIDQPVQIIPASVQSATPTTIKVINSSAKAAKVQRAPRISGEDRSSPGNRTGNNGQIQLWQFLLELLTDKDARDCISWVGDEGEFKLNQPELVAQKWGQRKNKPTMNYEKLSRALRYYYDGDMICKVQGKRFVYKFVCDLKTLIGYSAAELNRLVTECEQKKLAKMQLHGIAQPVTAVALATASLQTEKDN
Method in brief: as §1

[4] = molecular target: T4, ERG (Homo sapiens, UniProt P11308 1-479)
T4 sequence: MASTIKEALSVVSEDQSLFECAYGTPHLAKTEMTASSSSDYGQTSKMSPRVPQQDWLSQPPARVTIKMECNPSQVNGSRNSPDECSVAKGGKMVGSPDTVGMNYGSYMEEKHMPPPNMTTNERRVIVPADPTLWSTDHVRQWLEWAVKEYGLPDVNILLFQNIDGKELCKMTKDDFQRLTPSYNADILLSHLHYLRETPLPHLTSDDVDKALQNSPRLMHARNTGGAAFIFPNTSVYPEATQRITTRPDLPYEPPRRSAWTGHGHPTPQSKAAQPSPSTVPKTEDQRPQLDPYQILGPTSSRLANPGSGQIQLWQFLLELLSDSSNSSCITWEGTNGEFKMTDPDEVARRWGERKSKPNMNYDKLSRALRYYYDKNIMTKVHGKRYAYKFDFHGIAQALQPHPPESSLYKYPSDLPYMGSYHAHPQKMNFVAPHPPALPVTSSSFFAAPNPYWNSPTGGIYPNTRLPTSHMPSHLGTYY
Method in brief: as §1

[5] = molecular target: ELF1 (Homo sapiens, UniProt P32519 1-619)
Chain of ELF1 (P32519 whole entry): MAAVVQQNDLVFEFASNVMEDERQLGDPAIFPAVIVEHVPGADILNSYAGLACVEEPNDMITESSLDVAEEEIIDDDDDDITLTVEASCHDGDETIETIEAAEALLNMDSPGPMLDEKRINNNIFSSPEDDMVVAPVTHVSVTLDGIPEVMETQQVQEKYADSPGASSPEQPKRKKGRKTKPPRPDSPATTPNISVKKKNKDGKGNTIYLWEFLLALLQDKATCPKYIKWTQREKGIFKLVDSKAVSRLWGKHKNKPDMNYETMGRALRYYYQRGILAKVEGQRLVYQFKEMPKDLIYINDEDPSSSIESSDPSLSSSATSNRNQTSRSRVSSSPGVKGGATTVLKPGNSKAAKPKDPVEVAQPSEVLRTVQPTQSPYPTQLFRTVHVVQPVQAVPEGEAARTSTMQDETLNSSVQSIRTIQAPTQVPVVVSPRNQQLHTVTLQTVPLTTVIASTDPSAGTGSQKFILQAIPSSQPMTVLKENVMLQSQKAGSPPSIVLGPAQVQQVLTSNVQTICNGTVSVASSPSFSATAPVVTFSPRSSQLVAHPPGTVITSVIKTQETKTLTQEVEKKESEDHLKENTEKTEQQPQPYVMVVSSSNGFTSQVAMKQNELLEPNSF
Method in brief: as §1

[6] = molecular target: T5, EHF (Homo sapiens, UniProt Q9NZC4 1-300)
T5 sequence: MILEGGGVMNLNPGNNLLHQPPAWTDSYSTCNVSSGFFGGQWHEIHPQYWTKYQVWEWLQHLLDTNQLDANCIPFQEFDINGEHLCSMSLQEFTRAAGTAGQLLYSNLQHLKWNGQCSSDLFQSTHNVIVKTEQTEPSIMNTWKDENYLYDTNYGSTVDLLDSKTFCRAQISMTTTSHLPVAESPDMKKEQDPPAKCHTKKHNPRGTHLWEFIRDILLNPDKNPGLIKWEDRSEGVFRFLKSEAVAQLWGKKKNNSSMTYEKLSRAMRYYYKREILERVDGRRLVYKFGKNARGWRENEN
Method in brief: as §1

[7] = molecular target: SPI1 (Homo sapiens, UniProt P17947 1-270)
Method in brief: as §1

[8] = molecular target: SPIB (Homo sapiens, UniProt Q01892 1-262)
Chain of SPIB (Q01892 whole entry): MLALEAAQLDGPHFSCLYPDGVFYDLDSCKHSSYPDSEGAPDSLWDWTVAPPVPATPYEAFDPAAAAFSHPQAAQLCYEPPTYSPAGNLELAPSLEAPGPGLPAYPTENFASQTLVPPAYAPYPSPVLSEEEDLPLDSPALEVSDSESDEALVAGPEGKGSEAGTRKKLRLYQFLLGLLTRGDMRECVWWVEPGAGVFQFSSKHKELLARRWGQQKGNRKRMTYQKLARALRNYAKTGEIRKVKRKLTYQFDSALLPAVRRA
Method in brief: as §1

[9] = molecular target: T6, ELK3 (Homo sapiens, UniProt P41970 1-407)
T6 sequence: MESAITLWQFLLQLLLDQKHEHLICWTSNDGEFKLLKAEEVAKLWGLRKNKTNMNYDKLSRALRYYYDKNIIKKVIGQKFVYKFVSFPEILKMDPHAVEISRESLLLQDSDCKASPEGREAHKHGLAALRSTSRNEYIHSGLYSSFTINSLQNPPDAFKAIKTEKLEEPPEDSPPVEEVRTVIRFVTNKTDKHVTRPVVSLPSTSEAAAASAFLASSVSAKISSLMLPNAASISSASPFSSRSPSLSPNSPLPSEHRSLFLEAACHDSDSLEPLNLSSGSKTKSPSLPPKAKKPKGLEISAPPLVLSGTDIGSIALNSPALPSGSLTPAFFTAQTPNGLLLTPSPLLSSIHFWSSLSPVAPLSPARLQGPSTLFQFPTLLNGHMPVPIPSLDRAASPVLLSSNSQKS
Method in brief: as §1

[10] = molecular target: T7, FEV (Homo sapiens, UniProt Q99581 1-238)
T7 sequence: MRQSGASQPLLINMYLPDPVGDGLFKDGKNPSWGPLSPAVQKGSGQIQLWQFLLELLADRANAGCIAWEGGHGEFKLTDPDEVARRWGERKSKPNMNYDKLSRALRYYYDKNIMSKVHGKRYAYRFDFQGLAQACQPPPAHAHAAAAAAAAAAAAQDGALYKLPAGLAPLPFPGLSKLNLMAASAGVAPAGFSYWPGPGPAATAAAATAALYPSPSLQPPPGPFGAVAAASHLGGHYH
Method in brief: as §1

[11] = molecular target: ETV5 (Homo sapiens, UniProt P41161 1-510)
Chain of ETV5 (P41161 whole entry): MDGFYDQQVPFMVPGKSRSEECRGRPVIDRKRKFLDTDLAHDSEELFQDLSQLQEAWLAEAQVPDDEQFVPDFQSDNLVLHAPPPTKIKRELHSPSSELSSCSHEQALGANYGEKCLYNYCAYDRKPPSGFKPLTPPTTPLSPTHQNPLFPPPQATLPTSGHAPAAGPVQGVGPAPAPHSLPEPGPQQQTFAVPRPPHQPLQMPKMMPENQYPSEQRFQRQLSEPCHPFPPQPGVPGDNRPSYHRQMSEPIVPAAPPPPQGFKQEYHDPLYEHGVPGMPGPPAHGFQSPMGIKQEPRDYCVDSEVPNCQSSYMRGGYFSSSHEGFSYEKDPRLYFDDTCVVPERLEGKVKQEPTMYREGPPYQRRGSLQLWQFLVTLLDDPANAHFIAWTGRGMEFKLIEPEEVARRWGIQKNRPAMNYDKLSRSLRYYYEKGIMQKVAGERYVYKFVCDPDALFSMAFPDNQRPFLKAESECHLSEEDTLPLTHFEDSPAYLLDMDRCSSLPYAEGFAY
Method in brief: as §1

[12] = molecular target: T8, SPIC (Homo sapiens, UniProt Q8N5J4 1-248)
T8 sequence: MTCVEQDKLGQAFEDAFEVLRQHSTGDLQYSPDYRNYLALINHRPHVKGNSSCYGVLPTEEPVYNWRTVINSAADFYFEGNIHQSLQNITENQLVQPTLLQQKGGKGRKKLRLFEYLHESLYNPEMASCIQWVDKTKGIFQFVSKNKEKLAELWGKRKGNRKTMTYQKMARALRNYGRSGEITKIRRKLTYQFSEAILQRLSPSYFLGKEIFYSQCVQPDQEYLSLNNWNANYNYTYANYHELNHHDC
Method in brief: as §1

[13] = molecular target: ELF4 (Homo sapiens, UniProt Q99607 1-663)
Chain of ELF4 (Q99607 whole entry): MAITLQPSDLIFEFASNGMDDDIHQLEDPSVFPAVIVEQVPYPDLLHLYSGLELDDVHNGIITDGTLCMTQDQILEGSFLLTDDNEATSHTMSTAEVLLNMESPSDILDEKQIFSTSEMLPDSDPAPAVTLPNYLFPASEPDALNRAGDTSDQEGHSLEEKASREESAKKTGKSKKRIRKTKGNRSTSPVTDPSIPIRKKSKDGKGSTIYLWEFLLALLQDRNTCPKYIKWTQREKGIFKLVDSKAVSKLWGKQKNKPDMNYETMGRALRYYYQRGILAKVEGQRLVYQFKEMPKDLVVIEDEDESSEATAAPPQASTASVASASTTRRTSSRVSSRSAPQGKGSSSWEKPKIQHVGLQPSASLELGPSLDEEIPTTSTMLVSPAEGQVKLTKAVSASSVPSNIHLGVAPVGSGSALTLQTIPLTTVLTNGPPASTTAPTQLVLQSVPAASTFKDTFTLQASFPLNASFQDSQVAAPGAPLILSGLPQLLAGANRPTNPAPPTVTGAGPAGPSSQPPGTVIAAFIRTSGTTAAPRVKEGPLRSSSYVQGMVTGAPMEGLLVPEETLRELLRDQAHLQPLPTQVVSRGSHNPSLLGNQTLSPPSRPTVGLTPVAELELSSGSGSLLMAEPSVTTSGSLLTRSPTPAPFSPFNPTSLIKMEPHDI
Method in brief: as §1

[14] = molecular target: ETV1 (Homo sapiens, UniProt P50549 1-477)
Chain of ETV1 (P50549 whole entry): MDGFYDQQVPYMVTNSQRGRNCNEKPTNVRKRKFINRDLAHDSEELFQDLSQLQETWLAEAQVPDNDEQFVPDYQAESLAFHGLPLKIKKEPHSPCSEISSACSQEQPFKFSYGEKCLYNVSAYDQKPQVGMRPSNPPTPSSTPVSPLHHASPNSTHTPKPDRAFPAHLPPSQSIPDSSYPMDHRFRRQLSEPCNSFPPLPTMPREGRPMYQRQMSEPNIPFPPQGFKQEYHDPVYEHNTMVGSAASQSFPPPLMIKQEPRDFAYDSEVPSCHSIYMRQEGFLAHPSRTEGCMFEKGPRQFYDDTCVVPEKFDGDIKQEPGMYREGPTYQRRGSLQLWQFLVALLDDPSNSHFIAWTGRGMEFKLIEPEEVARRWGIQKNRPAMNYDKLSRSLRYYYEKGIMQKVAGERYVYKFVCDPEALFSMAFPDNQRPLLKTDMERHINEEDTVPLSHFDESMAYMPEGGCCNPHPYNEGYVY
Method in brief: as §1

[15] = molecular target: T9, ETV3L (Homo sapiens, UniProt Q6ZN32 1-361)
T9 sequence: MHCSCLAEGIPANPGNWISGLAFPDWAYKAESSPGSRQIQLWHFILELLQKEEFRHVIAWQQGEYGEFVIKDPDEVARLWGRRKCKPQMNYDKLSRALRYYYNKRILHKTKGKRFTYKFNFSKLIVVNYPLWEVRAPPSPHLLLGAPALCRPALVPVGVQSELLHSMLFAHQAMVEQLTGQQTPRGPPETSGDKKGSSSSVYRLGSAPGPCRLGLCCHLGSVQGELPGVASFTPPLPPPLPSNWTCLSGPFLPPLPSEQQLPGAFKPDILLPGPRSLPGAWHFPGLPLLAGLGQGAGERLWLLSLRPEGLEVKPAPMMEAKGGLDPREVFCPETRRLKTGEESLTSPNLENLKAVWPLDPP
Method in brief: as §1

[16] = molecular target: T10, ETS2 (Homo sapiens, UniProt P15036 1-469)
T10 sequence: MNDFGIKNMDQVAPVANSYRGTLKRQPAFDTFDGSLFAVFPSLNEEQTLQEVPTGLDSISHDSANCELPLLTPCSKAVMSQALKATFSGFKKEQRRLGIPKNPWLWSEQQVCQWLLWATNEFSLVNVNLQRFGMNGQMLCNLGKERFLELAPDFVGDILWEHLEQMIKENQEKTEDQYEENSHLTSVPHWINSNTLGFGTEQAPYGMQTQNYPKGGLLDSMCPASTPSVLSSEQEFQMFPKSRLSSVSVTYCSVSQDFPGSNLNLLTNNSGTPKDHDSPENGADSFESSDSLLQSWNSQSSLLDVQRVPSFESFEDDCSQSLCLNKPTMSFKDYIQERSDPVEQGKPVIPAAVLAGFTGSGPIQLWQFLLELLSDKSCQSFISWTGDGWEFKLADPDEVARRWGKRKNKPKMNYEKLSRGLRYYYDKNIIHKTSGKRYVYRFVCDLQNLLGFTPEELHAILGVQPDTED
Method in brief: as §1

[17] = molecular target: T11, ELF5 (Homo sapiens, UniProt Q9UKW6-2 1-255)
T11 sequence: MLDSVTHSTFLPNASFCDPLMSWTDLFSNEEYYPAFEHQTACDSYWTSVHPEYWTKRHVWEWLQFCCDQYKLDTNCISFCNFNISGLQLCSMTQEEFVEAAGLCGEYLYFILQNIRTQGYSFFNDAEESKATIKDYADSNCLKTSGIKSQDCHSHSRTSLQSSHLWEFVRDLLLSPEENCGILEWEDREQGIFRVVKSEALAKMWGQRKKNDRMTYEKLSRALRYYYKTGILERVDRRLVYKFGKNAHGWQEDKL
Method in brief: as §1

[18] = molecular target: T12, ETV3 (Homo sapiens, UniProt P41162-2 1-143)
T12 sequence: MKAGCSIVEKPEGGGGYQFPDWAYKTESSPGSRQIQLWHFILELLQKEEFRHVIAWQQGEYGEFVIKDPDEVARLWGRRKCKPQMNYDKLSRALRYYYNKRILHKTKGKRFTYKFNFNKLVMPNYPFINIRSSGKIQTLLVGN
Method in brief: as §1

[19] = molecular target: ETV6 (Homo sapiens, UniProt P41212 1-452)
Chain of ETV6 (P41212 whole entry): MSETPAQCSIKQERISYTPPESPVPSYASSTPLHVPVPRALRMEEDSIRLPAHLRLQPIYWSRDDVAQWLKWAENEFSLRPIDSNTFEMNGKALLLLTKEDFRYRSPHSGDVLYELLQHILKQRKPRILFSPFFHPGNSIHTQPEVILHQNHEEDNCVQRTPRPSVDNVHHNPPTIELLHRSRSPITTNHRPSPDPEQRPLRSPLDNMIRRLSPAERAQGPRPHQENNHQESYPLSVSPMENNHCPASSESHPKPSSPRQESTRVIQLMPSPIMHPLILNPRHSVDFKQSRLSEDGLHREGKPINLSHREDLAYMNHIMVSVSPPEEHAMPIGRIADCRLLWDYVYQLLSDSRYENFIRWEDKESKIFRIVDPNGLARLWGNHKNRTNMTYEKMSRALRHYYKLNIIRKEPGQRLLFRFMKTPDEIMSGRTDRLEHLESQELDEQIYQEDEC
Method in brief: as §1

TTGCCG
binding signal [1]: 1.2 fold enrichment (6-mer frequency, TF over GST control) | binding signal [2]: 1.14 fold enrichment (6-mer frequency, TF over GST control) | binding signal [3]: 1.16 fold enrichment (6-mer frequency, TF over GST control) | binding signal [4]: 1.04 fold enrichment (6-mer frequency, TF over GST control) | binding signal [5]: 1.03 fold enrichment (6-mer frequency, TF over GST control) | binding signal [6]: 1.19 fold enrichment (6-mer frequency, TF over GST control) | binding signal [7]: 1.12 fold enrichment (6-mer frequency, TF over GST control) | binding signal [8]: 1.12 fold enrichment (6-mer frequency, TF over GST control) | binding signal [9]: 1.07 fold enrichment (6-mer frequency, TF over GST control) | binding signal [10]: 1.12 fold enrichment (6-mer frequency, TF over GST control) | binding signal [11]: 1.12 fold enrichment (6-mer frequency, TF over GST control) | binding signal [12]: 1.08 fold enrichment (6-mer frequency, TF over GST control) | binding signal [13]: 1.12 fold enrichment (6-mer frequency, TF over GST control) | binding signal [14]: 1.09 fold enrichment (6-mer frequency, TF over GST control) | binding signal [15]: 1.11 fold enrichment (6-mer frequency, TF over GST control) | binding signal [16]: 1.12 fold enrichment (6-mer frequency, TF over GST control) | binding signal [17]: 1.07 fold enrichment (6-mer frequency, TF over GST control) | binding signal [18]: 1.1 fold enrichment (6-mer frequency, TF over GST control) | binding signal [19]: 1.08 fold enrichment (6-mer frequency, TF over GST control)
